Bioassay records (PubChem BioAssay)
Sa growth 42C – S. aureus growth inhibition at 42 and 30 °C, primary screen, LtaS inhibitor project, RN4220, two temperatures. OD600, 20 h, 42 °C; active compounds read low. relative growth, % (concentration not given with the values). 0.53% of 170,000 active. AID 720641, 2013;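 active = relative growth at most 50% at the other temperature and 20+ points below 30 °C, or under 10% at both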
S aureus helic – inhibitors of S. aureus replicative helicase, primary screen, biochemical, fluorescence unwinding readout | 0.05% of 120,000 active | purified S. aureus helicase, fluorescence unwinding assay | replicative DNA helicase (DnaC/DnaB), Staphylococcus aureus | AID 485395, 2010 | inhibition, % (no concentration beside the values); in the data active = inhibition above about 25%, passing the limit was not always enough;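 note: 0% = mean of negative control wells and 100% = mean of positive control wells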
Numbers without * were called inactive; ! = a repeat was not active. This is one part of a sample in which hits are shown more often than they occur.

How did CC(=O)/C=C(\O)c1ccc(Cl)cc1 do in these assays?
Sa growth 42C: 84; S aureus helic: 12

How did O=C(Nc1ccncc1)c1ccc(Oc2cc(Cl)cc(Cl)c2)o1 do in these assays?
Sa growth 42C: 4.9*

What do the screens show for `CC(C)(C)c1cc(C(c2ccccn2)N2CCCC2)cc(C(C)(C)C)c1O` (stereo not given)?
Sa growth 42C: 104; S aureus helic: 13

How did C=CCSc1nnc2c(n1)OC(C1CC=C(C)CC1)Nc1ccccc1-2 (stereo not given) do in these assays?
Sa growth 42C: 92; S aureus helic: -97

Results for Cc1sc2ncn(CC(=O)NCC3COc4ccccc4O3)c(=O)c2c1S(=O)(=O)N1CC(C)CC(C)C1 (stereo not given) ?
Sa growth 42C: 109; S aureus helic: 9

What do the screens show for `C(=C\c1ccccc1)/C=N/[n+]1ccccc1`?
Sa growth 42C: 103; S aureus helic: 7

How did C=CCN(CC=C)S(=O)(=O)c1ccc(C(=O)Nc2nnc(-c3cc(C)ccc3C)o2)cc1 do in these assays?
Sa growth 42C: 1.7*; S aureus helic: 2

What do the screens show for `CC(C)(C)c1ccc(C(=O)Nc2ccc(S(N)(=O)=O)cc2)cc1`?
Sa growth 42C: 2.7*; S aureus helic: -18

What do the screens show for `N#Cc1nccnc1S(=O)(=O)c1cccs1`?
Sa growth 42C: -0.7*

What do the screens show for `CCCCC(=O)Nc1nnc(-c2ccc(Cl)cc2)o1`?
Sa growth 42C: -0.3*; S aureus helic: 21

What do the screens show for `Oc1c(C(Nc2ccccn2)c2ccccc2F)ccc2cccnc12` (stereo not given)?
Sa growth 42C: 17

Results for O=C(Nc1ccccc1)Nc1ccc2nnsc2c1 ?
Sa growth 42C: 2.4*

How did COC(=O)C1=C(C)N(CC2CCCO2)C(=O)/C1=C\c1cc(C)n(-c2ccc(OC)c(Cl)c2)c1C (stereo not given) do in these assays?
Sa growth 42C: 97; S aureus helic: 9

What do the screens show for `O=C(Nc1nccs1)c1ccc(F)cc1`?
Sa growth 42C: 92; S aureus helic: -20

How did Cc1onc(-c2ccccc2)c1C(=O)NCCN(C)C do in these assays?
Sa growth 42C: 94

How did CCOC(=O)CC(N)=S do in these assays?
Sa growth 42C: 111; S aureus helic: 0

What do the screens show for `COc1cc(C)nc(NC(=O)Nc2cccc(Cl)c2)n1`?
Sa growth 42C: 91; S aureus helic: 20

Results for CO/C(C)=C\c1sc2ccccc2[n+]1C ?
Sa growth 42C: 92; S aureus helic: -6

How did CCN1/C(=C/c2sc3ccccc3[n+]2CCO)Sc2ccccc21 do in these assays?
Sa growth 42C: 28; S aureus helic: 44*

Results for NC(=O)N/N=C/c1ccc([N+](=O)[O-])o1 ?
Sa growth 42C: 2.5*

How did CCC(C)N(C)C1CCN(C(=S)Nc2cccc(Cl)c2)CC1 (stereo not given) do in these assays?
Sa growth 42C: 121; S aureus helic: 6

Results for O=C(c1ccco1)N1CCN(C(=O)c2sc3ccccc3c2Cl)CC1 ?
Sa growth 42C: 91

How did CCN(CC)c1ncc2c(=S)[nH]c(=S)[nH]c2n1 do in these assays?
Sa growth 42C: 95

Results for COC(=S)Nc1cccc(C(F)(F)F)c1 ?
Sa growth 42C: 94

What do the screens show for `CC1(C)S[C@@H]2[C@H](NC(=O)[C@H](N)c3ccccc3)C(=O)N2[C@H]1C(=O)O`?
Sa growth 42C: -0.9*!

Results for CCC(c1nnc(SCC(=O)NCCc2ccc(Cl)cc2Cl)o1)N(C)C (stereo not given) ?
Sa growth 42C: 88; S aureus helic: 44*

What do the screens show for `Cc1cc(=O)n(-c2nc3ccccc3[nH]2)[nH]1`?
Sa growth 42C: 8.3*!; S aureus helic: 7

Results for CC(=O)NCCC(=O)Nc1ccc(C(F)(F)F)cc1 ?
Sa growth 42C: 86; S aureus helic: -4

How did Oc1ccccc1CNc1ccc2c(c1)ncn2C1CCCCC1 do in these assays?
Sa growth 42C: 109; S aureus helic: 6

Results for Cc1ccc(-c2nnc(NC(=O)c3ccc4c(c3)OCCO4)o2)c(C)c1 ?
Sa growth 42C: 64

What do the screens show for `O=C1/C(=C/c2ccc(F)c(F)c2)CCC/C1=C\c1ccc(F)c(F)c1`?
Sa growth 42C: 86; S aureus helic: 10

What do the screens show for `CCOC(=O)C1=C(C)NC(=S)NC1c1c(F)cccc1Cl` (stereo not given)?
Sa growth 42C: 99; S aureus helic: 12

What do the screens show for `Clc1ccc(C(Cn2ccnc2)OCc2csc3c(Cl)cccc23)c(Cl)c1` (stereo not given)?
Sa growth 42C: 0.9*

Results for Cc1ccc(-c2nnc(NC(=O)c3ccc(S(=O)(=O)N4CCCC4)cc3)o2)c(C)c1 ?
Sa growth 42C: 1.6*; S aureus helic: 3

Results for CC(C)(CN)N1CCOCC1 ?
Sa growth 42C: 74; S aureus helic: -26

Results for CC[C@H]1OC(=O)[C@H](C)[C@@H](O[C@H]2C[C@@](C)(OC)[C@@H](O)[C@H](C)O2)[C@H](C)[C@@H](O[C@@H]2O[C@H](C)C[C@H](N(C)C)[C@H]2O)C(C)(O)C[C@@H](C)CN(C)[C@H](C)[C@@H](O)[C@]1(C)O (stereo not given in full) ?
Sa growth 42C: -0.4*

How did CC(C)c1cccc(C(C)C)c1N1C(=O)C=CC1=O do in these assays?
Sa growth 42C: 6.7*

What do the screens show for `On1ccccc1=S`?
Sa growth 42C: 0.4*; S aureus helic: 11

Results for CCc1ccc(NS(=O)(=O)c2ccc3[nH]cc(C(=O)NCc4ccco4)c(=O)c3c2)cc1 ?
Sa growth 42C: 96; S aureus helic: -36

What do the screens show for `Cc1cc2occ(CC(=O)OCc3cc(=O)n4c(n3)sc3ccccc34)c2cc1C`?
Sa growth 42C: 99; S aureus helic: 3

Results for C=CCn1c(Cc2ccc(O)c(Cl)c2)n[nH]c1=S ?
Sa growth 42C: 92; S aureus helic: -25

What do the screens show for `FC(F)(F)c1nc(SCc2ccc(Cl)cc2Cl)n[nH]1`?
Sa growth 42C: -0.8*

What do the screens show for `FC(F)(F)c1c[nH]c(=S)c(C(F)(F)F)c1`?
Sa growth 42C: 7.9*

Results for CN1C(=O)c2ccccc2N(C)C1c1ccc(F)cc1 (stereo not given) ?
Sa growth 42C: 116; S aureus helic: 10

Results for C=CCN1C(=O)/C(=C\c2ccc(OCC(=O)O)c(OC)c2)SC1=S ?
Sa growth 42C: 84; S aureus helic: 4

What do the screens show for `CCN1CCN(c2nnc(-c3cccs3)c3ccccc23)CC1`?
Sa growth 42C: 96; S aureus helic: 10

What do the screens show for `O=C(COc1ccccc1)N(Cc1ccccc1)c1ccccn1`?
Sa growth 42C: 100; S aureus helic: 1

What do the screens show for `CSc1nnc2ccc(-c3cccnc3)nn12`?
Sa growth 42C: 95; S aureus helic: -12

Results for COC(=O)c1n[nH]n(-c2cc(Cl)cc(Cl)c2)c1=O ?
Sa growth 42C: 90

How did COc1ccc(-c2nnc(NC(=O)c3ccc(S(=O)(=O)N4CCCCC4)cc3)o2)cc1 do in these assays?
Sa growth 42C: 20; S aureus helic: 1

How did O=C1OCCN1/N=C/c1ccc([N+](=O)[O-])o1 do in these assays?
Sa growth 42C: -0.9*

What do the screens show for `CC(C)NC(=O)CN1Cc2ccccc2C1=O`?
Sa growth 42C: 104; S aureus helic: -1

Results for COc1ccc(Br)c(-c2nc3ccccc3c(=O)o2)c1 ?
Sa growth 42C: 112
